Assay results taken from publication PMC7862700, “An all-to-all approach to the identification of sequence-specific readers for epigenetic DNA modifications on cytosine”.

How the values were obtained:
Experiment in all cases: DAPPL (digital affinity profiling via proximity ligation, sequencing); 10 mM Tris-HCl pH 7.5, 50 mM NaCl, 1 mM DTT, 4% glycerol, room temperature, 30 min; GST-TFs on glutathione beads, 16-mer random dsDNA library, 0.1% formaldehyde crosslink after washing; high values mean tight binding
Conditions in all cases: protein: recombinant; tags: N-terminal GST; dsDNA, one strand shown
ELK4 = target: T1, ELK4 (Homo sapiens, UniProt P28324-2 1-405)
T1 sequence: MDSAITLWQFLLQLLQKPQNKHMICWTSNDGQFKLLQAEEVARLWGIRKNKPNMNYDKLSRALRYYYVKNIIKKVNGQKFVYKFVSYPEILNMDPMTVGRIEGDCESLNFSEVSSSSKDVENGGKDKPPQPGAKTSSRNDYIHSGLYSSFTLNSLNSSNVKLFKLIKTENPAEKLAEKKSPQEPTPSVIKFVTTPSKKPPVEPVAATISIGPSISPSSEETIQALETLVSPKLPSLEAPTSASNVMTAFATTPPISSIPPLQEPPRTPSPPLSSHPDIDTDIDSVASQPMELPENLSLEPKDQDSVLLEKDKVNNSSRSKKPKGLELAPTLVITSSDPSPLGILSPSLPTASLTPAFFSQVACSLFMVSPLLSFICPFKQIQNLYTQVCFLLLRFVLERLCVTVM
How it was run: (§1)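 Each value of binding signal is a hexamer's read frequency for a factor divided by the same hexamer's frequency in the tag-only sample. Barcoded, bead-captured GST fusions of human transcription factors made in yeast were pooled with that sample and incubated with 200 nmole of a random double-stranded 16-mer DNA library in Tris/NaCl/DTT/glycerol buffer at room temperature for 30 min. Washing, 0.1% formaldehyde crosslinking, proximity ligation, PCR and Illumina NextSeq500 sequencing followed.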

ELF3 = target: T2, ELF3 (Homo sapiens, UniProt P78545 1-371)
T2 sequence: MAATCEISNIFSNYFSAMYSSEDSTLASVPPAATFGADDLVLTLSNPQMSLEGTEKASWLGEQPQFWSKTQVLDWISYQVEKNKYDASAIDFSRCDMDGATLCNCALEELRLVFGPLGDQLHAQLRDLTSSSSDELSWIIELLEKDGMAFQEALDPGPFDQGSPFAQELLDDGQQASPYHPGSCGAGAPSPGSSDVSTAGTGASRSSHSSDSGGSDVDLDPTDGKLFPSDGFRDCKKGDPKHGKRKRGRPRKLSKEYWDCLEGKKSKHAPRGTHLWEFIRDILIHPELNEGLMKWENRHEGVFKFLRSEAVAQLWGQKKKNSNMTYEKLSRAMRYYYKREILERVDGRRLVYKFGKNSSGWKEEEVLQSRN
How it was run: as §1

ETV7 = target: T3, ETV7 (Homo sapiens, UniProt Q9Y603 1-341)
T3 sequence: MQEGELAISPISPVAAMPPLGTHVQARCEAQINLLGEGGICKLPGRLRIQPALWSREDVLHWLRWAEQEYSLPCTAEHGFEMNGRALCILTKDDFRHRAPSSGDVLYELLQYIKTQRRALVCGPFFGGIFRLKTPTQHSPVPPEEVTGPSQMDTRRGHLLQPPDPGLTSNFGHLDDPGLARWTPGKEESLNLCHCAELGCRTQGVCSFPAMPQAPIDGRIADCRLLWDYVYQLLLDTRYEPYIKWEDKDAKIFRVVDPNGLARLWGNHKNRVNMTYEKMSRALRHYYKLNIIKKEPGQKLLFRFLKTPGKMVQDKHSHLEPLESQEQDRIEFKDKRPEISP
How it was run: as §1

ELF5 = target: T4, ELF5 (Homo sapiens, UniProt Q9UKW6-2 1-255)
T4 sequence: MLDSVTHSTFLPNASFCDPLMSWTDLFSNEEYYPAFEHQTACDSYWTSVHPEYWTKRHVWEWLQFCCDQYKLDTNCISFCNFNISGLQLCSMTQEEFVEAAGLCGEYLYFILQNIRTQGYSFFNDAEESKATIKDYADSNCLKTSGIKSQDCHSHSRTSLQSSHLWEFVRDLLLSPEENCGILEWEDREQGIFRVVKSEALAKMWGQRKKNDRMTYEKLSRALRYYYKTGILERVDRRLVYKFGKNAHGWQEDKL
How it was run: as §1

ETV2 = target: T5, ETV2 (Homo sapiens, UniProt O00321 1-342)
T5 sequence: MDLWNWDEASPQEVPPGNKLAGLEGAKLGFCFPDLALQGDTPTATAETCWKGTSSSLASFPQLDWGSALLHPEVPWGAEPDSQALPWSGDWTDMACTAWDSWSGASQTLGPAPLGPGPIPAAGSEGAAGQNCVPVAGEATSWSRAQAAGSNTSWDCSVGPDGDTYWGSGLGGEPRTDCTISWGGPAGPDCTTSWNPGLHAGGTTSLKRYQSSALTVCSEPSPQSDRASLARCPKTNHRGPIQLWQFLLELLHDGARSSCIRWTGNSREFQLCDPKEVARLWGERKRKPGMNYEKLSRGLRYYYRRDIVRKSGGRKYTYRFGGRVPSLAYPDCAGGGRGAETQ
How it was run: as §1

CRX = CRX (Homo sapiens, UniProt O43186 1-299)
How it was run: as §1

Chain of CRX (O43186 whole entry): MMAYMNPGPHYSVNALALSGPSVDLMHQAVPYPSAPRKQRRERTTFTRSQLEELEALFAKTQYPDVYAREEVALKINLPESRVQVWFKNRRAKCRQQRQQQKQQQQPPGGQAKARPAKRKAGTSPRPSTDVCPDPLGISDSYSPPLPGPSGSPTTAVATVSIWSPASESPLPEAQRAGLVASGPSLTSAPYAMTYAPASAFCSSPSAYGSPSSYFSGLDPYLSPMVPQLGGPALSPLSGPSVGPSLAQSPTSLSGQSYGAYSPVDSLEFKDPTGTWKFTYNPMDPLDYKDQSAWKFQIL

Sequence	binding signal (ELK4)	binding signal (ELF3)	binding signal (ETV7)	binding signal (ELF5)	binding signal (ETV2)	binding signal (CRX)
CCGCTG	1.2 fold enrichment (6-mer frequency, TF over GST control)	1.01 fold enrichment (6-mer frequency, TF over GST control)	1.16 fold enrichment (6-mer frequency, TF over GST control)	1.03 fold enrichment (6-mer frequency, TF over GST control)		
CCGATG	1.07 fold enrichment (6-mer frequency, TF over GST control)	1.11 fold enrichment (6-mer frequency, TF over GST control)	1.1 fold enrichment (6-mer frequency, TF over GST control)			
CATCCA	1.07 fold enrichment (6-mer frequency, TF over GST control)					
GGTTTT	1.03 fold enrichment (6-mer frequency, TF over GST control)	1.14 fold enrichment (6-mer frequency, TF over GST control)	1.1 fold enrichment (6-mer frequency, TF over GST control)	1.12 fold enrichment (6-mer frequency, TF over GST control)	1.2 fold enrichment (6-mer frequency, TF over GST control)	1.19 fold enrichment (6-mer frequency, TF over GST control)
CCATGC	1.13 fold enrichment (6-mer frequency, TF over GST control)	1.18 fold enrichment (6-mer frequency, TF over GST control)	1.1 fold enrichment (6-mer frequency, TF over GST control)	1.03 fold enrichment (6-mer frequency, TF over GST control)		
GTCTTG	1.02 fold enrichment (6-mer frequency, TF over GST control)		1.19 fold enrichment (6-mer frequency, TF over GST control)			
TCAACA	1.03 fold enrichment (6-mer frequency, TF over GST control)	1.12 fold enrichment (6-mer frequency, TF over GST control)		1 fold enrichment (6-mer frequency, TF over GST control)		
GTCCCA	1.13 fold enrichment (6-mer frequency, TF over GST control)	1.08 fold enrichment (6-mer frequency, TF over GST control)	1.13 fold enrichment (6-mer frequency, TF over GST control)	1.12 fold enrichment (6-mer frequency, TF over GST control)		
ACCACA	1.13 fold enrichment (6-mer frequency, TF over GST control)	1.02 fold enrichment (6-mer frequency, TF over GST control)		1.09 fold enrichment (6-mer frequency, TF over GST control)		
GCGCGC	1.1 fold enrichment (6-mer frequency, TF over GST control)	1.05 fold enrichment (6-mer frequency, TF over GST control)	1.05 fold enrichment (6-mer frequency, TF over GST control)			
TGGACC	1.03 fold enrichment (6-mer frequency, TF over GST control)	1.19 fold enrichment (6-mer frequency, TF over GST control)	1.03 fold enrichment (6-mer frequency, TF over GST control)			
TTGCCG	1 fold enrichment (6-mer frequency, TF over GST control)	1.09 fold enrichment (6-mer frequency, TF over GST control)	1.22 fold enrichment (6-mer frequency, TF over GST control)	1.07 fold enrichment (6-mer frequency, TF over GST control)		
GCCCAC	1 fold enrichment (6-mer frequency, TF over GST control)	1.03 fold enrichment (6-mer frequency, TF over GST control)				
CATACG	1.07 fold enrichment (6-mer frequency, TF over GST control)	1.07 fold enrichment (6-mer frequency, TF over GST control)		1.06 fold enrichment (6-mer frequency, TF over GST control)		
GTTGAT	1.17 fold enrichment (6-mer frequency, TF over GST control)			1.05 fold enrichment (6-mer frequency, TF over GST control)		1.1 fold enrichment (6-mer frequency, TF over GST control)
AAAGCG	1.25 fold enrichment (6-mer frequency, TF over GST control)	1.14 fold enrichment (6-mer frequency, TF over GST control)	1.11 fold enrichment (6-mer frequency, TF over GST control)	1.07 fold enrichment (6-mer frequency, TF over GST control)	1.06 fold enrichment (6-mer frequency, TF over GST control)	1.14 fold enrichment (6-mer frequency, TF over GST control)

Sequence	binding signal (ELK4)	binding signal (ELF3)	binding signal (ETV7)	binding signal (ELF5)	binding signal (ETV2)	binding signal (CRX)
AGCAAC	1.12 fold enrichment (6-mer frequency, TF over GST control)		1.1 fold enrichment (6-mer frequency, TF over GST control)	1.07 fold enrichment (6-mer frequency, TF over GST control)		
CGGCCT	1.13 fold enrichment (6-mer frequency, TF over GST control)	1.03 fold enrichment (6-mer frequency, TF over GST control)	1.23 fold enrichment (6-mer frequency, TF over GST control)			
CCACCT	1.21 fold enrichment (6-mer frequency, TF over GST control)	1.3 fold enrichment (6-mer frequency, TF over GST control)		1.09 fold enrichment (6-mer frequency, TF over GST control)		
ACATGG	1.22 fold enrichment (6-mer frequency, TF over GST control)	1.17 fold enrichment (6-mer frequency, TF over GST control)	1.08 fold enrichment (6-mer frequency, TF over GST control)	1.1 fold enrichment (6-mer frequency, TF over GST control)		
GCTGCC	1.2 fold enrichment (6-mer frequency, TF over GST control)		1.04 fold enrichment (6-mer frequency, TF over GST control)	1.09 fold enrichment (6-mer frequency, TF over GST control)		
CCACAC	1.04 fold enrichment (6-mer frequency, TF over GST control)					
TGCTGC	1.22 fold enrichment (6-mer frequency, TF over GST control)	1.11 fold enrichment (6-mer frequency, TF over GST control)	1.1 fold enrichment (6-mer frequency, TF over GST control)	1.16 fold enrichment (6-mer frequency, TF over GST control)		
CGCCCG	1.09 fold enrichment (6-mer frequency, TF over GST control)	1.14 fold enrichment (6-mer frequency, TF over GST control)	1.08 fold enrichment (6-mer frequency, TF over GST control)	1.16 fold enrichment (6-mer frequency, TF over GST control)		
CATCGC	1.14 fold enrichment (6-mer frequency, TF over GST control)		1.11 fold enrichment (6-mer frequency, TF over GST control)	1.03 fold enrichment (6-mer frequency, TF over GST control)		
ATGGTG	1.17 fold enrichment (6-mer frequency, TF over GST control)	1.07 fold enrichment (6-mer frequency, TF over GST control)		1.02 fold enrichment (6-mer frequency, TF over GST control)		
ACCACC	1.16 fold enrichment (6-mer frequency, TF over GST control)	1.21 fold enrichment (6-mer frequency, TF over GST control)		1.07 fold enrichment (6-mer frequency, TF over GST control)		
AAGGCA	1.03 fold enrichment (6-mer frequency, TF over GST control)		1.05 fold enrichment (6-mer frequency, TF over GST control)	1.05 fold enrichment (6-mer frequency, TF over GST control)		
ACGTTG	1.12 fold enrichment (6-mer frequency, TF over GST control)		1.1 fold enrichment (6-mer frequency, TF over GST control)	1.02 fold enrichment (6-mer frequency, TF over GST control)		
AAGGGT	1.15 fold enrichment (6-mer frequency, TF over GST control)		1.1 fold enrichment (6-mer frequency, TF over GST control)	1.04 fold enrichment (6-mer frequency, TF over GST control)		
TGGTGC	1.14 fold enrichment (6-mer frequency, TF over GST control)		1.07 fold enrichment (6-mer frequency, TF over GST control)	1.02 fold enrichment (6-mer frequency, TF over GST control)		
TGGTCA	1.04 fold enrichment (6-mer frequency, TF over GST control)	1.1 fold enrichment (6-mer frequency, TF over GST control)				
